# According to the supplement of paper PMC8728848:
# Only a selection was taken, and the strongest signals are over-represented in it overall.
# B1: EUL D1A first (Oryza sativa) (protein)
# chain: MFGFGHHHNQAPAAPSDPNQIFKIFCRANENYCLTVRDSAVVLAPVNPKDEHQHWFKDMRFSTKVKDGEGMPAFALVNKATGLAVKHSLGQSHPVKLVPFNPEYEDASVLWTESKDVGKGFRCIRMVNNTRLNLDAFHGDKDHGGVRDGTTVVLWEWCKGDNQSWKILPWGPEAHSSSPGAATILEQKLISEEDLNSAVDHHHHHH
# Tests used:
# Assay in all cases: glycan array binding signal (z-score within array); higher = stronger binding
# Settings in all cases: glycan notation: IUPAC condensed, linker removed
# Fuc(a1-2)Gal(b1-3)GalNAc = molecular target: Fuc(a1-2)Gal(b1-3)GalNAc
# Summary of the method: (§1)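 Negative Z-scores can be read as non-binding. The Z-score is calculated within each array and then averaged across arrays of one protein sequence at different concentrations or buffers and across linkers. Arrays, 3228 in all, were curated from the Consortium for Functional Glycomics database and kept only where the protein sequence was available.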
# [1] = molecular target: Fuc(a1-2)Gal(b1-3)GalNAc(b1-3)Gal(a1-4)Gal(b1-4)Glc
# Summary of the method: as §1
# [2] = molecular target: Fuc(a1-2)Gal(b1-3)GlcNAc6S
# Summary of the method: as §1
# Fuc(a1-2)Gal(b1-4)GlcNAc = molecular target: Fuc(a1-2)Gal(b1-4)GlcNAc
# Summary of the method: as §1
# [3] = molecular target: Fuc(a1-2)Gal(b1-4)GlcNAc(b1-3)[Fuc(a1-3)[Gal(b1-4)]GlcNAc(b1-6)]Gal(b1-4)Glc
# Summary of the method: as §1
# [4] = molecular target: Fuc(a1-2)Gal(b1-4)[Fuc(a1-3)]GlcNAc(b1-3)Gal(b1-4)[Fuc(a1-3)]GlcNAc(b1-3)Gal(b1-4)[Fuc(a1-3)]GlcNAc
# Summary of the method: as §1
# [5] = molecular target: Fuc(a1-2)[Gal(a1-3)]Gal(b1-3)GlcNAc
# Summary of the method: as §1
# [6] = molecular target: Fuc(a1-2)[Gal(a1-3)]Gal(b1-3)GlcNAc(b1-6)GalNAc
# Summary of the method: as §1
# [7] = molecular target: Fuc(a1-2)[GalNAc(a1-3)]Gal(b1-4)GlcNAc(b1-2)Man(a1-3)[Fuc(a1-2)[GalNAc(a1-3)]Gal(b1-4)GlcNAc(b1-2)Man(a1-6)]Man(b1-4)GlcNAc(b1-4)[Fuc(a1-6)]GlcNAc
# Summary of the method: as §1
# [8] = molecular target: Fuc(a1-2)[GalNAc(a1-3)]Gal(b1-4)GlcNAc(b1-3)Gal(b1-4)GlcNAc
# Summary of the method: as §1
# [9] = molecular target: Fuc(a1-3)[Gal(b1-4)]GlcNAc(b1-2)Man
# Summary of the method: as §1
# Gal(a1-2)Gal = molecular target: Gal(a1-2)Gal
# Summary of the method: as §1
# [10] = molecular target: Gal(a1-3)Gal(b1-3)GlcNAc(b1-2)Man(a1-3)[Gal(a1-3)Gal(b1-3)GlcNAc(b1-2)Man(a1-6)]Man(b1-4)GlcNAc(b1-4)GlcNAc
# Summary of the method: as §1
# [11] = molecular target: Gal(a1-3)Gal(b1-4)[Fuc(a1-3)]GlcNAc
# Summary of the method: as §1
# [12] = molecular target: Gal(a1-4)Gal(b1-3)GlcNAc(b1-2)Man(a1-3)[Gal(a1-4)Gal(b1-3)GlcNAc(b1-2)Man(a1-6)]Man(b1-4)GlcNAc(b1-4)GlcNAc
# Summary of the method: as §1
# Gal(a1-4)Gal(b1-4)Glc = molecular target: Gal(a1-4)Gal(b1-4)Glc
# Summary of the method: as §1
# Gal(b1-3)GalNAc = molecular target: Gal(b1-3)GalNAc
# Summary of the method: as §1
# [13] = molecular target: Gal(b1-3)GalNAc(a1-3)[Fuc(a1-2)]Gal(b1-4)Glc
# Summary of the method: as §1
# [14] = molecular target: Gal(b1-3)GalNAc(b1-3)Gal(a1-4)Gal(b1-4)Glc
# Summary of the method: as §1
# [15] = molecular target: Gal(b1-3)[GlcNAc(b1-6)]GalNAc
# Summary of the method: as §1
# [16] = molecular target: Gal(b1-3)[Neu5Ac(b2-6)]GalNAc
# Summary of the method: as §1
# [17] = molecular target: Gal(b1-4)GlcNAc(a1-6)Gal(b1-4)GlcNAc
# Summary of the method: as §1
# [18] = molecular target: Gal(b1-4)GlcNAc(b1-2)Man(a1-3)[Gal(b1-4)GlcNAc(b1-2)Man(a1-6)]Man(b1-4)GlcNAc(b1-4)GlcNAc
# Summary of the method: as §1
# [19] = molecular target: Gal(b1-4)GlcNAc(b1-2)Man(a1-3)[Gal(b1-4)GlcNAc(b1-2)Man(a1-6)][GlcNAc(b1-4)]Man(b1-4)GlcNAc(b1-4)[Fuc(a1-6)]GlcNAc
# Summary of the method: as §1
# [20] = molecular target: Gal(b1-4)GlcNAc(b1-2)Man(a1-6)Man(b1-4)GlcNAc(b1-4)GlcNAc
# Summary of the method: as §1
# [21] = molecular target: Gal(b1-4)GlcNAc(b1-2)[Gal(b1-4)GlcNAc(b1-4)]Man(a1-3)[GlcNAc(b1-4)][Gal(b1-4)GlcNAc(b1-2)Man(a1-6)]Man(b1-4)GlcNAc(b1-4)GlcNAc
# Summary of the method: as §1
# [22] = molecular target: Gal(b1-4)GlcNAc(b1-2)[Gal(b1-4)GlcNAc(b1-6)]Man(a1-6)[Gal(b1-4)GlcNAc(b1-2)Man(a1-3)]Man(b1-4)GlcNAc(b1-4)GlcNAc
# Summary of the method: as §1
# [23] = molecular target: Gal(b1-4)GlcNAc(b1-3)Gal(b1-4)GlcNAc(b1-3)Gal(b1-4)GlcNAc(b1-2)[Gal(b1-4)GlcNAc(b1-3)Gal(b1-4)GlcNAc(b1-3)Gal(b1-4)GlcNAc(b1-6)]Man(a1-6)[Gal(b1-4)GlcNAc(b1-3)Gal(b1-4)GlcNAc(b1-3)Gal(b1-4)GlcNAc(b1-2)Man(a1-3)]Man(b1-4)GlcNAc(b1-4)[Fuc(a1-6)]GlcNAc
# Summary of the method: as §1
# [24] = molecular target: Gal(b1-4)GlcNAc(b1-3)Gal(b1-4)[Fuc(a1-3)]GlcNAc(b1-3)Gal(b1-4)[Fuc(a1-3)]GlcNAc
# Summary of the method: as §1
# [25] = molecular target: Gal(b1-4)GlcNAc(b1-6)[Gal(b1-4)GlcNAc(b1-3)]GalNAc
# Summary of the method: as §1
# [26] = molecular target: GalNAc(a1-3)GalNAc(b1-3)Gal(a1-4)Gal(b1-4)Glc
# Summary of the method: as §1
# [27] = molecular target: GalNAc(b1-3)Gal(a1-6)Gal(b1-4)Glc
# Summary of the method: as §1
# GalNAc(b1-4)GlcNAc6S = molecular target: GalNAc(b1-4)GlcNAc6S
# Summary of the method: as §1
# GalNAc3S(b1-4)GlcNAc3S = molecular target: GalNAc3S(b1-4)GlcNAc3S
# Summary of the method: as §1
# GalNAc4S6S(b1-4)GlcNAc = molecular target: GalNAc4S6S(b1-4)GlcNAc
# Summary of the method: as §1
# [28] = molecular target: GlcNAc(b1-2)Man(a1-3)[GlcNAc(b1-2)Man(a1-6)]Man(b1-4)GlcNAc(b1-4)[Fuc(a1-6)]GlcNAc
# Summary of the method: as §1
# [29] = molecular target: GlcNAc(b1-3)Gal(b1-4)GlcNAc(b1-2)[GlcNAc(b1-3)Gal(b1-4)GlcNAc(b1-6)]Man(a1-6)[GlcNAc(b1-3)Gal(b1-4)GlcNAc(b1-2)Man(a1-3)]Man(b1-4)GlcNAc(b1-4)GlcNAc
# Summary of the method: as §1
# [30] = molecular target: GlcNAc(b1-3)Gal(b1-4)GlcNAc(b1-3)Gal(b1-4)GlcNAc(b1-3)Gal(b1-4)GlcNAc(b1-3)Gal(b1-4)GlcNAc(b1-2)Man(a1-3)[GlcNAc(b1-3)Gal(b1-4)GlcNAc(b1-3)Gal(b1-4)GlcNAc(b1-3)Gal(b1-4)GlcNAc(b1-3)Gal(b1-4)GlcNAc(b1-2)Man(a1-6)]Man(b1-4)GlcNAc(b1-4)[Fuc(a1-6)]GlcNAc
# Summary of the method: as §1
# [31] = molecular target: GlcNAc(b1-3)[GlcNAc(b1-6)]Gal(b1-4)GlcNAc
# Summary of the method: as §1
# [32] = molecular target: GlcNAc(b1-4)GlcNAc(b1-4)GlcNAc(b1-4)GlcNAc(b1-4)GlcNAc(b1-4)GlcNAc
# Summary of the method: as §1
# Man(a1-2)Man(a1-3)Man = molecular target: Man(a1-2)Man(a1-3)Man
# Summary of the method: as §1
# [33] = molecular target: Neu5Ac(a2-3)Gal(b1-3)GlcNAc(b1-3)Gal(b1-3)GlcNAc
# Summary of the method: as §1
# [34] = molecular target: Neu5Ac(a2-3)Gal(b1-3)[GlcNAc(b1-6)]GalNAc
# Summary of the method: as §1
# [35] = molecular target: Neu5Ac(a2-3)Gal(b1-4)GlcNAc(b1-3)Gal(b1-4)GlcNAc(b1-6)[Gal(b1-3)]GalNAc
# Summary of the method: as §1
# [36] = molecular target: Neu5Ac(a2-3)Gal(b1-4)GlcNAc(b1-3)Gal(b1-4)[Fuc(a1-3)]GlcNAc
# Summary of the method: as §1
# [37] = molecular target: Neu5Ac(a2-3)Gal(b1-4)GlcNAc(b1-6)[Gal(b1-3)]GalNAc
# Summary of the method: as §1
# [38] = molecular target: Neu5Ac(a2-3)Gal(b1-4)[Fuc(a1-3)]GlcNAc(b1-3)GalNAc
# Summary of the method: as §1
# [39] = molecular target: Neu5Ac(a2-3)[Neu5Ac(a2-6)]GalNAc
# Summary of the method: as §1
# [40] = molecular target: Neu5Ac(a2-6)Gal(b1-4)GlcNAc(b1-2)Man(a1-6)[Man(a1-3)]Man(b1-4)GlcNAc(b1-4)GlcNAc
# Summary of the method: as §1
# Neu5Gc(a2-3)Gal(b1-4)Glc = molecular target: Neu5Gc(a2-3)Gal(b1-4)Glc
# Summary of the method: as §1
# [41] = molecular target: Neu5Gc(a2-3)Gal(b1-4)GlcNAc
# Summary of the method: as §1
binder,measurement,setting,value
B1,glycan array binding signal (z-score),Fuc(a1-2)Gal(b1-3)GalNAc,-0.658
same,glycan array binding signal (z-score),[1],2.66
same,glycan array binding signal (z-score),[2],3.74
same,glycan array binding signal (z-score),Fuc(a1-2)Gal(b1-4)GlcNAc,-0.369
same,glycan array binding signal (z-score),[3],2.74
same,glycan array binding signal (z-score),[4],0.387
same,glycan array binding signal (z-score),[5],0.384
same,glycan array binding signal (z-score),[6],-0.959
same,glycan array binding signal (z-score),[7],0.095
same,glycan array binding signal (z-score),[8],-0.61
same,glycan array binding signal (z-score),[9],3.34
same,glycan array binding signal (z-score),Gal(a1-2)Gal,-0.848
same,glycan array binding signal (z-score),[10],3.31
same,glycan array binding signal (z-score),[11],-0.411
same,glycan array binding signal (z-score),[12],2.2
same,glycan array binding signal (z-score),Gal(a1-4)Gal(b1-4)Glc,0.4
same,glycan array binding signal (z-score),Gal(b1-3)GalNAc,-0.735
same,glycan array binding signal (z-score),[13],-1.67
same,glycan array binding signal (z-score),[14],-0.207
same,glycan array binding signal (z-score),[15],-1.03
same,glycan array binding signal (z-score),[16],-1.15
same,glycan array binding signal (z-score),[17],1.94
same,glycan array binding signal (z-score),[18],3.09
same,glycan array binding signal (z-score),[19],-1.23
same,glycan array binding signal (z-score),[20],3.03
same,glycan array binding signal (z-score),[21],-1.53
same,glycan array binding signal (z-score),[22],-1.05
same,glycan array binding signal (z-score),[23],2.45
same,glycan array binding signal (z-score),[24],-0.16
same,glycan array binding signal (z-score),[25],-0.802
same,glycan array binding signal (z-score),[26],-0.059
same,glycan array binding signal (z-score),[27],-2.32
same,glycan array binding signal (z-score),GalNAc(b1-4)GlcNAc6S,-0.411
same,glycan array binding signal (z-score),GalNAc3S(b1-4)GlcNAc3S,-0.185
same,glycan array binding signal (z-score),GalNAc4S6S(b1-4)GlcNAc,0.534
same,glycan array binding signal (z-score),[28],3.11
same,glycan array binding signal (z-score),[29],1.95
same,glycan array binding signal (z-score),[30],2.06
same,glycan array binding signal (z-score),[31],6.85
same,glycan array binding signal (z-score),[32],-0.541
same,glycan array binding signal (z-score),Man(a1-2)Man(a1-3)Man,0.615
same,glycan array binding signal (z-score),[33],0.506
same,glycan array binding signal (z-score),[34],0.405
same,glycan array binding signal (z-score),[35],0.24
same,glycan array binding signal (z-score),[36],-0.958
same,glycan array binding signal (z-score),[37],0.081
same,glycan array binding signal (z-score),[38],3.45
same,glycan array binding signal (z-score),[39],-0.451
same,glycan array binding signal (z-score),[40],-0.647
same,glycan array binding signal (z-score),Neu5Gc(a2-3)Gal(b1-4)Glc,-0.152
same,glycan array binding signal (z-score),[41],0.3
